Data taken from the supplement of paper PMC6288085.
Structures can show the parent of a compound that is named as a salt. ± gives the uncertainty stated by the source.

system: Caenorhabditis elegans N2; assay: food intake (mean delta OD600 / animal over 72 h) with 50 uM loxapine co-treatment (OD600 units per animal); higher = more food eaten (less suppression of loxapine-induced hyperphagia); conditions: first compound 33 µM, loxapine concentration 50 µM
Experimental: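 C. elegans N2 adults (FUDR-sterilised, day 1) in 96-well plates fed gamma-irradiated bacteria. Each library drug (MedChemExpress FDA-approved library) at 33 uM was combined with loxapine at 50 uM. Food intake was measured as bacterial clearance: the change in OD600 from day 1 to 72 h, normalised per animal (mean over 14-21 wells of about 10-12 worms). Drugs flagged for bacterial lysis or sickness were excluded by the authors.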

| SMILES | food intake |
| --- | --- |
| O=C(O)CCCCCCCC(=O)O [azelaic acid] + CN1CCN(C2=Nc3ccccc3Oc3ccc(Cl)cc32)CC1 [loxapine] | 0.0259 ± 0.018 |
| O=C1CCc2cc(OCCCCc3nnnn3C3CCCCC3)ccc2N1 [cilostazol] + CN1CCN(C2=Nc3ccccc3Oc3ccc(Cl)cc32)CC1 [loxapine] | 0.0227 ± 0.0031 |
| Cc1ccc(Nc2nccc(N(C)c3ccc4c(C)n(C)nc4c3)n2)cc1S(N)(=O)=O [pazopanib (hydrochloride)] + CN1CCN(C2=Nc3ccccc3Oc3ccc(Cl)cc32)CC1 [loxapine] | 0.0206 ± 0.0053 |
| C[C@H](Cn1cnc2c(N)ncnc21)OCP(=O)(O)O [tenofovir] + CN1CCN(C2=Nc3ccccc3Oc3ccc(Cl)cc32)CC1 [loxapine] | 0.0219 ± 0.0044 |
| CC(=O)Nc1ncc([N+](=O)[O-])s1 [nithiamide] + CN1CCN(C2=Nc3ccccc3Oc3ccc(Cl)cc32)CC1 [loxapine] | 0.0244 ± 0.0027 |
| COC(=O)/C=C/C(=O)OC [dimethyl fumarate] + CN1CCN(C2=Nc3ccccc3Oc3ccc(Cl)cc32)CC1 [loxapine] | 0.0218 ± 0.0043 |
| C=CC[N+]1([C@H]2C[C@H]3[C@@H]4CC[C@H]5C[C@H](O)[C@@H](N6CCOCC6)C[C@]5(C)[C@H]4CC[C@]3(C)[C@H]2OC(C)=O)CCCC1 [rocuronium (bromide)] + CN1CCN(C2=Nc3ccccc3Oc3ccc(Cl)cc32)CC1 [loxapine] | 0.0231 ± 0.0029 |
| C#Cc1cccc(Nc2ncnc3cc(OCCOC)c(OCCOC)cc23)c1 [Erlotinib] + CN1CCN(C2=Nc3ccccc3Oc3ccc(Cl)cc32)CC1 [loxapine] | 0.0212 ± 0.0034 |
| Cn1c(=O)c2nc[nH]c2n(C)c1=O [theophylline] + CN1CCN(C2=Nc3ccccc3Oc3ccc(Cl)cc32)CC1 [loxapine] | 0.00971 ± 0.011 |
| O=C(O)COC(=O)Cc1ccccc1Nc1c(Cl)cccc1Cl [aceclofenac] + CN1CCN(C2=Nc3ccccc3Oc3ccc(Cl)cc32)CC1 [loxapine] | 0.0221 ± 0.0083 |
| CNC(=O)[C@H](Cc1c[nH]c2ccccc12)NC(=O)[C@@H](CC(=O)NO)CC(C)C + CN1CCN(C2=Nc3ccccc3Oc3ccc(Cl)cc32)CC1 [loxapine] | 0.0195 ± 0.0054 |
| C#C[C@]1(O)CC[C@H]2[C@@H]3CCc4cc(OC)ccc4[C@H]3CC[C@@]21C [mestranol] + CN1CCN(C2=Nc3ccccc3Oc3ccc(Cl)cc32)CC1 [loxapine] | 0.0204 ± 0.0018 |
| CCOc1ccccc1OCCN[C@H](C)Cc1ccc(OC)c(S(N)(=O)=O)c1 [tamsulosin] + CN1CCN(C2=Nc3ccccc3Oc3ccc(Cl)cc32)CC1 [loxapine] | 0.022 ± 0.0032 |
| CC=CC(=O)N(CC)c1ccccc1C [crotamiton] + CN1CCN(C2=Nc3ccccc3Oc3ccc(Cl)cc32)CC1 [loxapine] | 0.0223 ± 0.002 |
| COc1ccc(CNc2nc(N3CCC[C@H]3CO)ncc2C(=O)NCc2ncccn2)cc1Cl [avanafil] + CN1CCN(C2=Nc3ccccc3Oc3ccc(Cl)cc32)CC1 [loxapine] | 0.023 ± 0.0037 |
| CC(CCc1ccccc1)NCC(O)c1ccc(O)c(C(N)=O)c1 (stereo not given) [labetalol (hydrochloride)] + CN1CCN(C2=Nc3ccccc3Oc3ccc(Cl)cc32)CC1 [loxapine] | 0.0213 ± 0.0075 |
| C#C[C@]1(O)CC[C@H]2[C@@H]3CCC4=CC(=O)CC[C@@H]4[C@H]3C(=C)C[C@@]21CC [etonogestrel] + CN1CCN(C2=Nc3ccccc3Oc3ccc(Cl)cc32)CC1 [loxapine] | 0.0244 ± 0.012 |
| O=NN(CCCl)C(=O)NC1CCCCC1 [Lomustine] + CN1CCN(C2=Nc3ccccc3Oc3ccc(Cl)cc32)CC1 [loxapine] | 0.0248 ± 0.0039 |
| C[N+](C)(C)CCCCCC[N+](C)(C)C [hexamethonium (bromide)] + CN1CCN(C2=Nc3ccccc3Oc3ccc(Cl)cc32)CC1 [loxapine] | 0.0215 ± 0.0099 |
| NS(=O)(=O)c1ccc(C(=O)O)cc1 [carzenide] + CN1CCN(C2=Nc3ccccc3Oc3ccc(Cl)cc32)CC1 [loxapine] | 0.0251 ± 0.0067 |

| SMILES | food intake |
| --- | --- |
| O=C([O-])c1ccccc1O.[Na+] [sodium salicylate] + CN1CCN(C2=Nc3ccccc3Oc3ccc(Cl)cc32)CC1 [loxapine] | 0.0224 ± 0.0057 |
| COc1cc(OC)c(C(=O)CCCN2CCCC2)c(OC)c1 [buflomedil (hydrochloride)] + CN1CCN(C2=Nc3ccccc3Oc3ccc(Cl)cc32)CC1 [loxapine] | 0.0222 ± 0.0028 |
| S=c1nc[nH]c2nc[nH]c12 [6-Mercaptopurine] + CN1CCN(C2=Nc3ccccc3Oc3ccc(Cl)cc32)CC1 [loxapine] | 0.0218 ± 0.0028 |
| COc1ccc(CCN(C)CCCN2CCc3cc(OC)c(OC)cc3CC2=O)cc1OC [zatebradine] + CN1CCN(C2=Nc3ccccc3Oc3ccc(Cl)cc32)CC1 [loxapine] | 0.0232 ± 0.0027 |
| O=P(O)(O)C(O)(Cn1ccnc1)P(=O)(O)O [Zoledronic acid (monohydrate)] + CN1CCN(C2=Nc3ccccc3Oc3ccc(Cl)cc32)CC1 [loxapine] | 0.0237 ± 0.003 |
| CN(CCOc1ccc(CC2SC(=O)NC2=O)cc1)c1ccccn1 (stereo not given) [rosiglitazone (maleate)] + CN1CCN(C2=Nc3ccccc3Oc3ccc(Cl)cc32)CC1 [loxapine] | 0.0207 ± 0.002 |
| CO/N=C(\C(=O)N[C@@H]1C(=O)N2C(C(=O)O)=C(CSC(=O)c3ccco3)CS[C@H]12)c1csc(N)n1 [ceftiofur (sodium)] + CN1CCN(C2=Nc3ccccc3Oc3ccc(Cl)cc32)CC1 [loxapine] | 0.0225 ± 0.0037 |
| CC(=O)CCCCn1c(=O)c2c(ncn2C)n(C)c1=O [pentoxifylline] + CN1CCN(C2=Nc3ccccc3Oc3ccc(Cl)cc32)CC1 [loxapine] | 0.0226 ± 0.002 |
| CN(C)c1cc(NC(=O)CNC(C)(C)C)c(O)c2c1C[C@H]1C[C@H]3[C@H](N(C)C)C(O)=C(C(N)=O)C(=O)[C@@]3(O)C(O)=C1C2=O [tigecycline] + CN1CCN(C2=Nc3ccccc3Oc3ccc(Cl)cc32)CC1 [loxapine] | 0.0234 ± 0.0019 |
| N[C@@H]1CCCCN(c2c(F)cc3c(=O)c(C(=O)O)cn(C4CC4)c3c2Cl)C1 [besifloxacin (hydrochloride)] + CN1CCN(C2=Nc3ccccc3Oc3ccc(Cl)cc32)CC1 [loxapine] | 0.0227 ± 0.0056 |
| CC(C)Cc1ccc(C(C)C(=O)O)cc1 (stereo not given) [ibuprofen] + CN1CCN(C2=Nc3ccccc3Oc3ccc(Cl)cc32)CC1 [loxapine] | 0.0222 ± 0.0021 |
| COc1c(N2C[C@@H]3CCCN[C@@H]3C2)c(F)cc2c(=O)c(C(=O)O)cn(C3CC3)c12 [moxifloxacin (hydrochloride)] + CN1CCN(C2=Nc3ccccc3Oc3ccc(Cl)cc32)CC1 [loxapine] | 0.0216 ± 0.0034 |
| C[C@H]1c2cccc(O)c2C(=O)C2=C(O)[C@]3(O)C(=O)C(C(N)=O)=C(O)[C@@H](N(C)C)[C@@H]3[C@@H](O)[C@@H]21 [doxycycline] + CN1CCN(C2=Nc3ccccc3Oc3ccc(Cl)cc32)CC1 [loxapine] | 0.0161 ± 0.0037 |
| CC(=O)O[C@H]1Cc2ccccc2N(C(N)=O)c2ccccc21 [eslicarbazepine (acetate)] + CN1CCN(C2=Nc3ccccc3Oc3ccc(Cl)cc32)CC1 [loxapine] | 0.0232 ± 0.0043 |
| Fc1ccc([C@@H]2CCNC[C@H]2COc2ccc3c(c2)OCO3)cc1 [paroxetine (hydrochloride)] + CN1CCN(C2=Nc3ccccc3Oc3ccc(Cl)cc32)CC1 [loxapine] | 0.0221 ± 0.0043 |
| CC(C)(Oc1ccc(CCNC(=O)c2ccc(Cl)cc2)cc1)C(=O)O [bezafibrate] + CN1CCN(C2=Nc3ccccc3Oc3ccc(Cl)cc32)CC1 [loxapine] | 0.0212 ± 0.0034 |
| CCc1c2c(nc3ccc(OC(=O)N4CCC(N5CCCCC5)CC4)cc13)-c1cc3c(c(=O)n1C2)COC(=O)[C@]3(O)CC [Irinotecan] + CN1CCN(C2=Nc3ccccc3Oc3ccc(Cl)cc32)CC1 [loxapine] | 0.022 ± 0.003 |
| CC(C)NCC(O)COc1ccc(CCOCC2CC2)cc1 (stereo not given) [betaxolol] + CN1CCN(C2=Nc3ccccc3Oc3ccc(Cl)cc32)CC1 [loxapine] | 0.0265 ± 0.0022 |
| CCCC(=O)Nc1ncnc2c1ncn2[C@@H]1O[C@@H]2COP(=O)(O)O[C@H]2[C@H]1OC(=O)CCC [bucladesine (calcium salt)] + CN1CCN(C2=Nc3ccccc3Oc3ccc(Cl)cc32)CC1 [loxapine] | 0.022 ± 0.0033 |
| NNc1nncc2ccccc12 [hydralazine (hydrochloride)] + CN1CCN(C2=Nc3ccccc3Oc3ccc(Cl)cc32)CC1 [loxapine] | 0.022 ± 0.017 |
